Among the data in PubChem BioAssay (NCI) are growth values, retold here.

The panel holds about 83,000 compounds, 20% with a hit somewhere; the sample as a whole holds those more often.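 Assay: single dose, 48 h. Readout: percent growth (0 = no net growth; negative = cell death). Active: <10.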 Unmarked numbers belong to inactive results. Calls of active or inactive are those of the source.

Test in all cases: NCI-60 one-dose screen, 48 h (100 = growth as untreated, 0 = no growth, -100 = all killed)
One experiment relates to NCI-H226 lung. Particulars: 10 µM.
The subject of a further experiment is NCI-H322M lung. Particulars: 10 µM.
The next experiment relates to HOP-62 NSCLC. Particulars: 10 µM.
In another experiment the test system is NCI-H460 lung. Particulars: 10 µM.
A further experiment deals with NCI-H522 lung. Particulars: 10 µM.
A further experiment concerns COLO 205 colon. Particulars: 10 µM.
The next experiment concerns DU-145 prostate. The note with it: 10 µM.
In another experiment the test system is SF-268 CNS. The note with it: 10 µM.
In the next experiment the test system is SF-295 CNS. The note with it: 10 µM.
Another experiment deals with SF-539 CNS. Particulars: 10 µM.
The next experiment has as its system UACC-257 melanoma. The note with it: 10 µM.
The subject of another experiment is M14 melanoma. The note with it: 10 µM.
The next experiment has as its system HCT-15 colon. Particulars: 10 µM.
Another experiment concerns HT29 colon. Particulars: 10 µM.
In another experiment the test system is SNB-19 CNS. Particulars: 10 µM.
The next experiment has as its system U251 CNS. Particulars: 10 µM.
In a further experiment the test system is SK-MEL-5 melanoma. The note with it: 10 µM.
In the next experiment the test system is UACC-62 melanoma. The note with it: 10 µM.
The subject of another experiment is SK-MEL-2 melanoma. The note with it: 10 µM.
In a further experiment the test system is HL-60(TB) leukemia. The note with it: 10 µM unless noted.

Turning to `CC12OOC(C)(OO1)C2CCC(=O)OCCNc1ccnc2cc(Cl)ccc12` (stereo not given), the growth is 98% in the experiment on NCI-H226 lung; 96.6% in the experiment on NCI-H322M lung; 96.8% in the experiment on HOP-62 NSCLC; 45.2% with NCI-H460 lung; -79.2% (active) in the experiment on NCI-H522 lung; -54.4% (active) with COLO 205 colon. The growth is -53.9% (active) in the experiment on DU-145 prostate; 97% in the experiment with SF-268 CNS; 83% in the experiment on SF-295 CNS; 35.6% in the experiment with SF-539 CNS; 82.1% in the experiment with UACC-257 melanoma; 14.6% in the experiment with M14 melanoma. Further, the growth was -73.2% (active) in the experiment with HCT-15 colon; -59.8% (active) with HT29 colon; 97.6% with SNB-19 CNS; 105% in the experiment with U251 CNS; 36.5% with SK-MEL-5 melanoma; 88.1% in the experiment with UACC-62 melanoma. The growth was 107% in the experiment on SK-MEL-2 melanoma and -40.3% (active) in the experiment on HL-60(TB) leukemia.

As to `COC(=O)CCn1c(-c2ccc(-n3cc(-c4ccc(O[C@H]5O[C@@H]6OC7(C)CC[C@H]8[C@H](C)CC[C@@H]([C@H]5C)[C@@]68OO7)cc4)nn3)cc2)nc2ccccc21`, the growth with NCI-H226 lung was 32.8%; with NCI-H322M lung, 46.7%; in the experiment on HOP-62 NSCLC it was 32%; in the experiment on NCI-H460 lung it was 11.4%; in the experiment on NCI-H522 lung, -22.8% (active); in the experiment with COLO 205 colon, -26.6% (active). Moreover, the growth with DU-145 prostate was 34%; with SF-268 CNS, 31.8%; in the experiment with SF-295 CNS it was 21.1%; with SF-539 CNS, 20.9%; in the experiment with UACC-257 melanoma it was 27.9%; with M14 melanoma, 25.4%. Moreover, the growth in the experiment with HCT-15 colon was 10.4%; in the experiment with HT29 colon, 22.5%; with SNB-19 CNS, 24.5%; in the experiment on U251 CNS, 32.5%; in the experiment with SK-MEL-5 melanoma, 1.38% (active); in the experiment on UACC-62 melanoma it was 10.8%. Besides, the growth is -6.2% (active) in the experiment with SK-MEL-2 melanoma and -3.65% (active) in the experiment on HL-60(TB) leukemia.

On to `O=C(/C=C/c1cccc(Br)c1)c1nc2ccccc2n1Cc1ccc(F)cc1`, for which the growth with NCI-H226 lung is 14.5%; with NCI-H322M lung, 75.8%; in the experiment on HOP-62 NSCLC it was 38.3%; with NCI-H460 lung it was 33.1%; in the experiment with NCI-H522 lung, 59.4%; in the experiment on COLO 205 colon, 79.3%. In addition, the growth with DU-145 prostate was 30.2%; with SF-268 CNS, 62.6%; in the experiment with SF-295 CNS, 62.9%; with SF-539 CNS, 8.26% (active); in the experiment with UACC-257 melanoma, 55.1%; in the experiment with M14 melanoma, 30.7%. Further, the growth is -31.6% (active) in the experiment with HCT-15 colon; 7.15% (active) with HT29 colon; 47.1% in the experiment on SNB-19 CNS; -9.29% (active) in the experiment on U251 CNS; 58.3% in the experiment with SK-MEL-5 melanoma; 22.4% with UACC-62 melanoma. The growth in the experiment on SK-MEL-2 melanoma was 63.9%; with HL-60(TB) leukemia it was 3.12% (active).

As for `CCOP(=O)(OCC)C(NC(C)=O)C(=O)SCCN` (stereo not given), the growth was 106% with NCI-H226 lung; 102% in the experiment on NCI-H322M lung; 107% with HOP-62 NSCLC; 121% with NCI-H460 lung; 98.7% in the experiment with NCI-H522 lung; 128% in the experiment with COLO 205 colon. For the same compound, the growth is 122% in the experiment with DU-145 prostate; 125% with SF-268 CNS; 93.2% with SF-295 CNS; 97.5% with SF-539 CNS; 96.2% with UACC-257 melanoma; 106% in the experiment on M14 melanoma. Also, the growth with HCT-15 colon was 102%; with HT29 colon, 113%; with SNB-19 CNS, 96.9%; in the experiment with U251 CNS, 106%; in the experiment on SK-MEL-5 melanoma it was 99.1%; in the experiment with UACC-62 melanoma, 95.8%. Moreover, the growth in the experiment with SK-MEL-2 melanoma is 112%; in the experiment on HL-60(TB) leukemia, 99.2%.

For the compound `Cc1ccc2[nH]c(=S)n(-c3ccc(F)cc3)c(=O)c2c1`, the growth was 97.6% in the experiment on NCI-H226 lung; 99% with NCI-H322M lung; 96.3% with HOP-62 NSCLC; 106% in the experiment with NCI-H460 lung; 97.9% in the experiment with NCI-H522 lung; 134% with COLO 205 colon. Also, the growth in the experiment on DU-145 prostate was 110%; with SF-268 CNS, 106%; in the experiment with SF-295 CNS it was 98.9%; in the experiment with SF-539 CNS, 94.8%; with UACC-257 melanoma, 104%; in the experiment with M14 melanoma, 100%. Further, the growth was 98.9% in the experiment with HCT-15 colon; 107% in the experiment with HT29 colon; 90.3% with SNB-19 CNS; 102% in the experiment with U251 CNS; 98.3% in the experiment with SK-MEL-5 melanoma; 90.7% in the experiment on UACC-62 melanoma. The figures for the growth in the experiment on SK-MEL-2 melanoma and in the experiment with HL-60(TB) leukemia were 105% and 118%, respectively.

Take `C[C@H]1[C@H](OC(=O)CCC(=O)N(CCCc2cn(-c3ccc([N+](=O)[O-])cc3)nn2)CCNc2ccnc3cc(Cl)ccc23)O[C@@H]2OC3(C)CC[C@H]4[C@H](C)CC[C@@H]1[C@@]24OO3`: the growth in the experiment on NCI-H226 lung was 61.6%; with NCI-H322M lung, 81.5%; with HOP-62 NSCLC it was 69.4%; with NCI-H460 lung, 53.5%; in the experiment with NCI-H522 lung, 5.13% (active); in the experiment with COLO 205 colon, 20.1%. The growth with DU-145 prostate is 53.8%; with SF-268 CNS, 59.5%; in the experiment with SF-295 CNS, 46.1%; in the experiment on SF-539 CNS it was 38.1%; with UACC-257 melanoma it was 63.3%; in the experiment on M14 melanoma it was 45.3%. Further, the growth is 15.8% in the experiment with HCT-15 colon; -6.33% (active) in the experiment on HT29 colon; 67% in the experiment with SNB-19 CNS; 55.9% with U251 CNS; 17.8% with SK-MEL-5 melanoma; 39% in the experiment on UACC-62 melanoma. In addition, the growth with SK-MEL-2 melanoma was 26.7%; in the experiment with HL-60(TB) leukemia, -24.2% (active).

On to `O=C(/C=C/c1ccc(Cl)cc1Cl)c1nc2ccccc2n1Cc1ccc(Br)cc1`, for which the growth with NCI-H226 lung was 55.7%; in the experiment with NCI-H322M lung it was 84.4%; with HOP-62 NSCLC it was 94.8%; in the experiment on NCI-H460 lung it was 78.1%; with NCI-H522 lung it was 88.2%; in the experiment on COLO 205 colon, 100%. In addition, the growth in the experiment on DU-145 prostate is 83.9%; with SF-268 CNS, 81%; in the experiment with SF-295 CNS, 79.4%; in the experiment on SF-539 CNS, 84%; with UACC-257 melanoma, 84.4%; in the experiment with M14 melanoma, 78.4%. The growth with HCT-15 colon was 46.6%; with HT29 colon, 53.9%; in the experiment with SNB-19 CNS it was 74.8%; with U251 CNS, 45%; with SK-MEL-5 melanoma it was 85%; in the experiment with UACC-62 melanoma, 60.7%. Further, the growth is 97.2% in the experiment on SK-MEL-2 melanoma and 60% with HL-60(TB) leukemia.
